Assay results published in the supplement of paper PMC9262897, “Low-cost anti-mycobacterial drug discovery using engineered E. coli” (Nature Communications, 2022).
Where a name gives a salt, the structure may show the parent alone. ± gives the standard deviation of the averaged measurements.

Assays:
Assay in all cases: growth (OD600 after 10 h); higher = more growth (less inhibition)
[1] = system: E. coli TESEC Alr+ wild-type control; conditions: compound 0.1 mM; raw OD600 reference: median of DMSO wells 0.241, cell-free background 0.041
Method: (§1)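 TESEC Mtb Alr E. coli, or the Alr+ wild-type control, in 384-well plates with Prestwick library compounds at 0.1 mM and 1% DMSO, across arabinose induction levels of 1E3 to 1E7 nM. Growth is read as OD600 after 10 h at 37 °C in triplicate biological replicates.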

E. coli TESEC Mtb Alr [2] = conditions: compound 0.1 mM
Method: as §1

E. coli TESEC Mtb Asd = conditions: compound 0.1 mM
Method: (§2)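 TESEC E. coli strains in which the native enzyme is deleted and replaced by arabinose-inducible Mtb Asd, DapB, CysH or TrpD, each grown in its selective medium. Strains were screened against the Prestwick library at 0.1 mM and 1% DMSO in 384-well format at low and high arabinose induction. Growth is read as OD600 after 10 h in triplicate.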

[3] = system: E. coli TESEC Alr+ wild-type control; conditions: compound 0.1 mM; raw OD600 reference: median of DMSO wells 0.49, cell-free background 0.052
Method: (§3)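 TESEC Mtb Alr E. coli (ΔaraC ΔtolC ΔentC Δalr ΔdadX, arabinose-inducible Mtb Alr) or the Alr+ wild-type control strain, grown in defined M9-fructose medium without D-alanine in 96-well plates with Prestwick library compounds at 0.1 mM and 1% DMSO. Low Alr induction is 0.1 µM arabinose and high induction is 10 mM arabinose.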

E. coli TESEC Mtb Alr [4] = conditions: compound 0.1 mM; remark: listed apart in the source
Method: as §3

E. coli TESEC Mtb DapB = conditions: compound 0.1 mM
Method: as §2

[5] = arabinose 1000 nM, raw OD600 reference: median of DMSO wells 0.294, cell-free background 0.041
[6] = arabinose 10000 nM, raw OD600 reference: median of DMSO wells 0.264, cell-free background 0.041
[7] = arabinose 100000 nM, raw OD600 reference: median of DMSO wells 0.201, cell-free background 0.041
[8] = arabinose 1000000 nM, raw OD600 reference: median of DMSO wells 0.193, cell-free background 0.041
[9] = arabinose 10000000 nM, raw OD600 reference: median of DMSO wells 0.146, cell-free background 0.041
[10] = arabinose induction (level): High, raw OD600 reference: median of DMSO wells 0.331, cell-free background 0.041
[11] = arabinose induction (level): Low, raw OD600 reference: median of DMSO wells 0.417, cell-free background 0.041
[12] = arabinose 100 nM, raw OD600 reference: median of DMSO wells 0.413, cell-free background 0.052
[13] = arabinose 10000000 nM, raw OD600 reference: median of DMSO wells […], cell-free background 0.052
[14] = arabinose induction (level): High, raw OD600 reference: median of DMSO wells […], cell-free background 0.041
[15] = arabinose induction (level): Low, raw OD600 reference: median of DMSO wells 0.227, cell-free background 0.041

Row | Structure (SMILES) | growth [1] | growth (E. coli TESEC Mtb Alr [2]; [5]) | growth (E. coli TESEC Mtb Alr [2]; [6]) | growth (E. coli TESEC Mtb Alr [2]; [7]) | growth (E. coli TESEC Mtb Alr [2]; [8]) | growth (E. coli TESEC Mtb Alr [2]; [9]) | growth (E. coli TESEC Mtb Asd; [10]) | growth (E. coli TESEC Mtb Asd; [11]) | growth [3] | growth (E. coli TESEC Mtb Alr [4]; [12]) | growth (E. coli TESEC Mtb Alr [4]; [13]) | growth (E. coli TESEC Mtb DapB; [14]) | growth (E. coli TESEC Mtb DapB; [15])
1 | CN1CCN2c3ccccc3Cc3ccccc3C2C1 (stereo not given) [Mianserine hydrochloride] | 0.179 ± 0.0089 | 0.198 ± 0.013 | 0.283 ± 0.017 | 0.211 ± 0.014 | 0.142 ± 0.011 | 0.17 ± 0.0078 | 0.222 ± 0.042 | 0.303 ± 0.04 | 0.4446 ± 0.0027 | 0.424 ± 0.0035 | 0.318 ± 0.015 |  | 
2 | CC(=O)NS(=O)(=O)c1ccc(N)cc1 [Sulfacetamide sodic hydrate] | 0.265 ± 0.006 | 0.313 ± 0.029 | 0.261 ± 0.0078 | 0.237 ± 0.011 | 0.187 ± 0.02 | 0.151 ± 0.0041 | 0.375 ± 0.022 | 0.407 ± 0.063 |  | 0.406 ± 0.013 | 0.353 ± 0.018 | 0.188 ± 0.0037 | 0.232 ± 0.048
3 | CN[C@@H]1[C@@H](O[C@H]2O[C@H](CO)[C@@H](N)[C@H](O)[C@H]2O)OC2C[C@@H](N)[C@@H](O[C@H]3[C@H](O)[C@@H](O)[C@H](N)C[C@@H]3N)OC2[C@@H]1O (stereo not given in full) [Apramycin] | 0.0408 ± 0.00099 | 0.045 ± 0.0037 | 0.03913 ± 0.00032 | 0.0442 ± 0.00091 | 0.0395 ± 0.0018 | 0.05653 ± 0.00029 | 0.0487 ± 0.0014 | 0.0476 ± 0.0012 | 0.0798 ± 0.0039 | 0.0841 ± 0.008 | 0.133 ± 0.069 |  | 
4 | O=C(NCCN1CCOCC1)c1ccc(Cl)cc1 [Moclobemide] | 0.233 ± 0.0068 | 0.287 ± 0.0083 | 0.25 ± 0.0059 | 0.225 ± 0.032 | 0.177 ± 0.013 | 0.136 ± 0.0024 | 0.323 ± 0.11 | 0.395 ± 0.14 |  | 0.416 ± 0.0096 | 0.338 ± 0.009 | 0.191 ± 0.0078 | 0.217 ± 0.025
5 | CC(C)COCC(CN(Cc1ccccc1)c1ccccc1)N1CCCC1 (stereo not given) [Bepridil hydrochloride] | 0.03963 ± 0.00021 | 0.03953 ± 0.00038 | 0.03937 ± 0.00031 | 0.04057 ± 0.00029 | 0.03933 ± 5.8e-05 | 0.0411 ± 0.0014 | 0.04653 ± 0.00032 | 0.0475 ± 0.0016 | 0.04887 ± 0.00032 | 0.304 ± 0.21 | 0.0512 ± 0.0012 |  | 
6 | CC(C)NCC(O)c1ccc(O)c(O)c1 (single isomer, unassigned; (-)) [(-)-Isoproterenol hydrochloride] | 0.236 ± 0.0036 | 0.289 ± 0.0076 | 0.278 ± 0.015 | 0.184 ± 0.02 | 0.199 ± 0.004 | 0.143 ± 0.0042 | 0.281 ± 0.052 | 0.392 ± 0.03 | 0.539 ± 0.066 | 0.4345 ± 0.003 | 0.32 ± 0.02 |  | 
7 | CC(C)NNC(=O)c1ccncc1 [Iproniazide phosphate] | 0.253 ± 0.0043 | 0.276 ± 0.0095 | 0.27 ± 0.0057 | 0.219 ± 0.033 | 0.188 ± 0.007 | 0.153 ± 0.0052 | 0.359 ± 0.057 | 0.43 ± 0.014 |  | 0.417 ± 0.007 | 0.374 ± 0.011 | 0.199 ± 0.02 | 0.223 ± 0.034
8 | CC[C@H]1OC(=O)[C@H](C)[C@@H](O[C@H]2C[C@@](C)(OC)[C@@H](O)[C@H](C)O2)[C@H](C)[C@@H](O[C@@H]2O[C@H](C)C[C@H](N(C)C)[C@H]2O)[C@](C)(O)C[C@@H](C)[C@@H]2N[C@@H](COCCOC)O[C@H]([C@H]2C)[C@]1(C)O [Dirithromycin] | 0.0424 ± 0.0002 | 0.04193 ± 0.00015 | 0.03907 ± 0.00012 | 0.044 ± 0.00057 | 0.0396 ± 0.0001 | 0.0428 ± 0.0002 | 0.057 ± 0.0029 | 0.054 ± 0.0053 | 0.0524 ± 0.00093 | 0.0635 ± 0.0042 | 0.0507 ± 0.00036 |  | 
9 | CNCCC=C1c2ccccc2C=Cc2ccccc21 [Norcyclobenzaprine] | 0.182 ± 0.016 | 0.194 ± 0.022 | 0.254 ± 0.014 | 0.157 ± 0.0048 | 0.0991 ± 0.0027 | 0.111 ± 0.0032 | 0.204 ± 0.045 | 0.238 ± 0.036 | 0.514 ± 0.015 | 0.419 ± 0.011 | 0.212 ± 0.011 |  | 
10 | O=C(c1ccc(F)cc1)C1CCN(CCn2c(=O)[nH]c3ccccc3c2=O)CC1 [Ketanserin tartrate hydrate] | 0.183 ± 0.0037 | 0.251 ± 0.0083 | 0.27 ± 0.0047 | 0.221 ± 0.033 | 0.132 ± 0.0046 | 0.17 ± 0.0079 | 0.243 ± 0.075 | 0.393 ± 0.039 | 0.491 ± 0.043 | 0.407 ± 0.011 | 0.2801 ± 0.002 |  | 
11 | CC=CC(=O)N(CC)c1ccccc1C [Crotamiton] | 0.242 ± 0.01 | 0.329 ± 0.028 | 0.269 ± 0.014 | 0.236 ± 0.014 | 0.181 ± 0.0031 | 0.158 ± 0.017 | 0.473 ± 0.015 | 0.467 ± 0.02 | 0.489 ± 0.022 | 0.4 ± 0.02 | 0.32 ± 0.0055 |  | 
12 | CN(C/C=C/C#CC(C)(C)C)Cc1cccc2ccccc12 [Terbinafine] | 0.214 ± 0.0072 | 0.272 ± 0.0085 | 0.226 ± 0.025 | 0.177 ± 0.0062 | 0.085 ± 0.0043 | 0.174 ± 0.0062 | 0.296 ± 0.046 | 0.41 ± 0.037 | 0.358 ± 0.013 | 0.145 ± 0.035 | 0.0574 ± 0.0026 |  | 
13 | CN(C)C(=O)C(CCN1CCC(O)(c2ccc(Cl)cc2)CC1)(c1ccccc1)c1ccccc1 [Loperamide hydrochloride] | 0.0426 ± 0.00061 | 0.0401 ± 0.00042 | 0.0402 ± 0.00044 | 0.0412 ± 0.00047 | 0.0404 ± 0.0001 | 0.04237 ± 0.00015 | 0.0486 ± 0.00055 | 0.0487 ± 0.00055 | 0.0784 ± 0.034 | 0.4189 ± 0.00099 | 0.0518 ± 0.00072 |  | 
14 | CC(C(=O)O)c1ccc2c(c1)[nH]c1ccc(Cl)cc12 (stereo not given) [Carprofen] | 0.0924 ± 0.0058 | 0.116 ± 0.006 | 0.107 ± 0.0066 | 0.1024 ± 0.001 | 0.0781 ± 0.0038 | 0.111 ± 0.0039 | 0.171 ± 0.015 | 0.168 ± 0.044 | 0.594 ± 0.029 | 0.409 ± 0.0018 | 0.149 ± 0.025 |  | 
15 | CO[C@H]1/C=C/O[C@@]2(C)Oc3c(C)c(O)c4c(O)c(c(/C=N/N5CCN(C6CCCC6)CC5)c(O)c4c3C2=O)NC(=O)/C(C)=C\C=C\[C@H](C)[C@H](O)[C@@H](C)[C@@H](O)[C@@H](C)[C@H](OC(C)=O)[C@@H]1C [Rifapentine] | 0.0433 ± 0.00049 | 0.0468 ± 0.0029 | 0.04193 ± 0.00032 | 0.042 ± 0.00082 | 0.0431 ± 0.0013 | 0.04243 ± 0.00025 | 0.0584 ± 0.0025 | 0.0547 ± 0.0039 | 0.05153 ± 0.00031 | 0.0847 ± 0.014 | 0.0548 ± 0.0062 |  | 
16 | N[C@H]1CONC1=O [(S)-(-)-Cycloserine] | 0.247 ± 0.0025 | 0.0382 ± 0.001 | 0.0389 ± 0.0016 | 0.217 ± 0.0065 | 0.188 ± 0.012 | 0.108 ± 0.0032 | 0.329 ± 0.034 | 0.354 ± 0.038 | 0.558 ± 0.063 | 0.045 ± 0.00044 | 0.13 ± 0.0078 |  | 
17 | C[C@H](O)C(=O)Nc1c(I)c(C(=O)NC(CO)CO)c(I)c(C(=O)NC(CO)CO)c1I [Iopamidol] | 0.261 ± 0.011 | 0.323 ± 0.014 | 0.287 ± 0.012 | 0.217 ± 0.0049 | 0.195 ± 0.0084 | 0.166 ± 0.0031 | 0.443 ± 0.035 | 0.396 ± 0.035 | 0.465 ± 0.036 | 0.397 ± 0.022 | 0.338 ± 0.011 |  | 
